Screens (PubChem BioAssay)
NRP1-CendR mod: modulators of CendR peptide binding to NRP-1, primary screen, biochemical, fluorescence polarization, uHTS | FAM-RPARPAR peptide binding to NRP-1 | inhibition, % at 25 µM | 360,000 tested, 0.85% active | AID 602438, 2012;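 active = inhibition or corrected inhibition above about 18%, plus a signal ratio from 0.5 to 1.5, limit read from the data, passing the limit was not always enough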
Yeast superoxide: reduction of superoxide in aged yeast, primary screen, HTS. S. cerevisiae aged cells, superoxide DHE fluorescence; hits give low values. 330,000 tested, 0.18% active. superoxide response (% of plate mean), % at 10 µM;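 active = superoxide response under a set limit, about three screen SD below normal, cut at about 65% in these data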;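 note: yeast aged for seven days with compound at 30 °C before DHE staining; 100% = average MFI of all compound-treated wells on the plate with controls excluded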
PfM18AAP inh: PfM18AAP inhibitors, malaria aminopeptidase, primary screen, biochemical, QFRET, recombinant enzyme | H-Glu-NHMec fluorogenic cleavage | inhibition, % at 7.35 µM | 290,000 tested, 1.2% active | AID 1822, 2009;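 active = inhibition above the campaign mean inhibition over all tested compounds plus 3 SD, cut at about 28% in these data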;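 note: 0% = plate median of test compound wells and 100% = 2 mM ZnCl2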
APOBEC3A inh: APOBEC3A ssDNA deaminase inhibitors, primary screen, selectivity assay for APOBEC3G inhibitor project, biochemical, FAM/TAMRA oligo cleavage fluorescence; DNA dC->dU-editing enzyme APOBEC-3A (Homo sapiens), P31941; AID 493011, 2011; inhibition, % at 20 µM; 330,000 tested, 0.41% active; recombinant A3A, FAM/TAMRA ssDNA deamination fluorescence;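 active = at least 40% inhibition at 20 µM here, with at most 30% in a related deaminase screen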;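 note: plate controls were A3A with DMSO for no effect and wells lacking A3A enzyme for full effect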
Target sequence (P31941 whole entry, looked up): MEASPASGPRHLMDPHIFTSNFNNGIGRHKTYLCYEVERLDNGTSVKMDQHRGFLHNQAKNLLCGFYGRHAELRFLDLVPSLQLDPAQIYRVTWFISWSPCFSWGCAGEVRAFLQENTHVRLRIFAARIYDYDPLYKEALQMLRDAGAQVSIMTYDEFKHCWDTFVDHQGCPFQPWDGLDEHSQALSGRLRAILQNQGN
ALR H2O2 inh: inhibitors of human ALR sulfhydryl oxidase, primary screen, biochemical, H2O2 detection, HRP-luminol luminescence, single point; FAD-linked sulfhydryl oxidase ALR (Homo sapiens), P55789; purified ALR, DTT oxidation; inhibition, % (concentration not given with the values); 290,000 tested, 3.8% active; AID 485317, 2010;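 active = mean replicate inhibition above about 79%, with every replicate also reaching it, limit read from the data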
Target sequence (P55789 whole entry, looked up): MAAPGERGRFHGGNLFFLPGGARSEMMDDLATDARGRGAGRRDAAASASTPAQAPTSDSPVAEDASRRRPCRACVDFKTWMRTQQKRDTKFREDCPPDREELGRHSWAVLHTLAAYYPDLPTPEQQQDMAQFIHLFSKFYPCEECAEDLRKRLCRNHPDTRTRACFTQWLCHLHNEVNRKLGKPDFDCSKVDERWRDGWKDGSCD
A3G deaminase: APOBEC3G DNA deaminase inhibitors, primary screen, biochemical, fluorescence, single-stranded DNA substrate, uHTS; DNA dC->dU-editing enzyme APOBEC-3G (Homo sapiens), Q9HC16; recombinant A3G, ssDNA deamination FAM/TAMRA fluorescence; inhibition, % at 20 µM; 330,000 tested, 0.28% active;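 active = inhibition of at least 40% at 20 µM, with no more than 30% in the related APOBEC3A deaminase screen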;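 note: plate controls were DMSO wells with A3G for no effect and wells lacking A3G enzyme for full effect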
An asterisk follows results filed as active; u = inconclusive; x = not tested or not shown. Most compounds without a hit are left out; they make up all but 5.2% or so of the library.

SMILES | NRP1-CendR mod | Yeast superoxide | PfM18AAP inh | APOBEC3A inh | ALR H2O2 inh | A3G deaminase
CCNc1c(N)c(=O)oc2ccccc12 | -2 | 96 | -12 | -8 | 60 | 3
COc1cc(CSc2nc(-c3ccccc3)cc(=O)[nH]2)cc(OC)c1 | 6 | 104 | -7 | -3 | 3 | 1
S=C(NCCc1ccccc1)Nc1ncccn1 | 5 | x | x | x | x | x
O=C(Nc1nnc(C2CC2)s1)C1CC(=O)N(c2ccc3c(c2)OCCO3)C1 (stereo not drawn) | -3 | 88 | -2 | 18 | x | -9
O=C(COc1c(F)c(F)cc(F)c1F)NNC(=O)CC1CCS(=O)(=O)C1 (stereo not drawn) | 7 | 88 | x | -2 | 0 | -2
CCN(CC)c1ccc(NC(=O)COC(=O)c2cccs2)cc1 | -13 | 103 | 9 | -3 | 98* | -6
C[C@]12CC[C@H]3C(=CCc4cc(O)ccc43)[C@@H]1CCC2=O | -8 | 99 | 0 | -3 | 94* | -2
CCOC(=O)c1cc(-c2ccc3c(c2)OCCO3)nc2c1c(C)nn2CCC#N | -13 | 101 | -5 | -14 | -2 | -5
COc1ccc(C(=O)CSc2ccc(-c3ccco3)nn2)cc1 | 4 | 95 | -26 | 5 | u | -4
CC(=O)c1c(O)cc(C)n(Cc2ccccc2)c1=O | -4 | 90 | 2 | -1 | 1 | -3
CCOC(=O)C[n+]1c(C)csc1C | -5 | 108 | 30* | -3 | -19 | -4
COc1ccc(C(=O)COC(=O)c2cncc(Br)c2)cc1 | 16 | 92 | x | -2 | 1 | -6
CN1CCN(c2nc(N3CCN(CCO)CC3)nc3ccccc23)CC1 | 2 | 96 | -2 | -4 | 0 | -6
COc1ccc(Nc2ncccc2C(=O)O)cc1 | -4 | 95 | 4 | 2 | 53 | 0
O=C(O)C1CCCN(S(=O)(=O)c2cccs2)C1 (stereo not drawn) | 3 | 97 | -2 | -3 | -5 | 2
COC(=O)c1c(NS(=O)(=O)Cc2ccccc2)sc2c1CCCC2 | -1 | 118 | 5 | -3 | 91* | 4
COc1ccc(OC)c(S(=O)(=O)N(C)CC(=O)N2CCN(c3cccc(Cl)c3)CC2)c1 | 19* | 110 | 5 | -3 | 11 | -6
O=C1NC(=O)C(=Cc2ccccc2)N1 | -27 | x | x | x | x | x
CC(NS(C)(=O)=O)C(c1cccs1)N1CCN(C)CC1 (stereo not drawn) | -3 | 92 | 4 | -2 | -10 | -5
COc1ccc(CCNC(=O)c2cc(-c3cc(C)ccc3O)n[nH]2)cc1OC | 7 | 117 | 7 | 6 | 96* | -4
COCC(C)N=Cc1c(O)[nH]c2ccccc12 (stereo not drawn) | -1 | 103 | 7 | -5 | 99* | -9
CCn1c(C)nc2cc(C(=O)NNC(=O)Nc3cccc(Cl)c3)ccc21 | 3 | 99 | 31* | -3 | 13 | -7
Nc1nn2c(C(F)(F)F)cc(=O)[nH]c2c1N=Nc1cccc(F)c1 | 1 | 132 | -5 | -2 | 26 | -5
Cn1c2ccccc2c2cc([N+](=O)[O-])ccc21 | -2 | 99 | 0 | -4 | -11 | -5
CC(=O)Nc1ccc(OCC(=O)c2cc(C)ccc2C)cc1 | -1 | 97 | -2 | 0 | x | -4
CC1=CC(=O)[C@@H](O)[C@@H](c2ccccc2Br)N1C | -3 | x | x | x | x | x
CN(C)C(CNC(=O)CN1C(=O)NC2(CCc3ccccc32)C1=O)c1ccco1 (stereo not drawn) | -5 | 95 | -3 | 0 | 100* | -1
O=C(c1ccc(-c2ccccc2)cc1)N1CCN(c2ccc3c(c2)C2CC3CCN2C(=O)OCc2ccccc2)CC1 (stereo not drawn) | 32* | x | x | x | x | x
